# Article PMC5540273 (PLoS ONE, 2017)
# Like-named read-outs stand apart in the source and are kept apart here.
# How the values were obtained:
# CAMKK1 = settings: concentration: 1 μM, replicates: in singlicate; n = 1
# CAMKK2 = settings: concentration: 1 μM, replicates: in singlicate; n = 1
# CASK = settings: concentration: 1 μM, replicates: in singlicate; n = 1
# CDC2L1 = system: T1, CDC2L1; settings: concentration: 1 μM, replicates: in singlicate; n = 1
# T1 construct: gene CDK11B
# CDC2L2 = settings: concentration: 1 μM, replicates: in singlicate; n = 1
# CDC2L5 = system: T2, CDC2L5; settings: n = 1
# T2 construct: gene CDK13
# CDK11 = system: T3, CDK11; settings: concentration: 1 μM, replicates: in singlicate; n = 1
# T3 construct: gene CDK19
# CDK2 = settings: concentration: 1 μM, replicates: in singlicate; n = 1
# CDK3 = settings: concentration: 1 μM, replicates: in singlicate; n = 1
# CDK4-cyclinD1 = settings: n = 1
# CDK4-cyclinD3 = settings: n = 1
# CDK4 = settings: n = 1
# CDK5 = settings: concentration: 1 μM, replicates: in singlicate; n = 1
# CDK7 = settings: concentration: 1 μM, replicates: in singlicate; n = 1
# CDK8 = settings: concentration: 1 μM, replicates: in singlicate; n = 1
# CDK9 = settings: concentration: 1 μM, replicates: in singlicate; n = 1
# CDKL1 = settings: concentration: 1 μM, replicates: in singlicate; n = 1
# CDKL2 = settings: concentration: 1 μM, replicates: in singlicate; n = 1
# CDKL3 = settings: concentration: 1 μM, replicates: in singlicate; n = 1
# CDKL5 = settings: concentration: 1 μM, replicates: in singlicate; n = 1
# [1] = concentration: 1 μM, replicates: in singlicate
# 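Further: KINOMEscan kinase panel screen.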
structure (smiles),measurement,setting,value
COc1cc2c(cc1OCCN1CCN(C)CC1)ncc1c3ccc(C#N)cc3[nH]c21,%Inh,CAMKK1,86%
same,%Inh,CAMKK2,70%
same,%Inh,CASK,8%
same,%Inh,CDC2L1,7%
same,%Inh,CDC2L2,7%
same,%Inh,CDC2L5; [1],0%
same,%Inh,CDK11,0%
same,%Inh,CDK2,2%
same,%Inh,CDK3,0%
same,%Inh,CDK4-cyclinD1; [1],0%
same,%Inh,CDK4-cyclinD3; [1],0%
same,%Inh,CDK4; [1],0%
same,%Inh,CDK5,9%
same,%Inh,CDK7,99.7%
same,%Inh,CDK8,3%
same,%Inh,CDK9,14%
same,%Inh,CDKL1,32%
same,%Inh,CDKL2,6%
same,%Inh,CDKL3,0%
same,%Inh,CDKL5,0%
Cl.Nc1ncnc2occ(-c3ccc(NC(=O)Nc4cc(C(F)(F)F)ccc4F)cc3)c12 [SB-707548],%Inh,CAMKK1,9%
same,%Inh,CAMKK2,25%
same,%Inh,CASK,5%
same,%Inh,CDC2L1,25%
same,%Inh,CDC2L2,49%
same,%Inh,CDC2L5; [1],97.4%
same,%Inh,CDK11,100%
same,%Inh,CDK2,80%
same,%Inh,CDK3,89%
same,%Inh,CDK4-cyclinD1; [1],3%
same,%Inh,CDK4-cyclinD3; [1],11%
same,%Inh,CDK4; [1],2%
same,%Inh,CDK5,59%
same,%Inh,CDK7,97.8%
same,%Inh,CDK8,100%
same,%Inh,CDK9,78%
same,%Inh,CDKL1,7%
same,%Inh,CDKL2,74%
same,%Inh,CDKL3,95%
same,%Inh,CDKL5,0%
Fc1ccc(-c2nn3c(OCC(F)(F)F)cccc3c2-c2ccncc2)cc1 [GW514784],%Inh,CAMKK1,8%
same,%Inh,CAMKK2,9%
same,%Inh,CASK,7%
same,%Inh,CDC2L1,0%
same,%Inh,CDC2L2,11%
same,%Inh,CDC2L5; [1],0%
same,%Inh,CDK11,3%
same,%Inh,CDK2,0%
same,%Inh,CDK3,0%
same,%Inh,CDK4-cyclinD1; [1],46%
same,%Inh,CDK4-cyclinD3; [1],0%
same,%Inh,CDK4; [1],46%
same,%Inh,CDK5,0%
same,%Inh,CDK7,0%
same,%Inh,CDK8,57%
same,%Inh,CDK9,0%
same,%Inh,CDKL1,8%
same,%Inh,CDKL2,4%
same,%Inh,CDKL3,0%
same,%Inh,CDKL5,0%
Cc1cccc(Cn2ccn3c(=O)cc(N4CCOCC4)nc23)c1 [GSK2297542],%Inh,CAMKK1,5%
same,%Inh,CAMKK2,27%
same,%Inh,CASK,20%
same,%Inh,CDC2L1,0%
same,%Inh,CDC2L2,15%
same,%Inh,CDC2L5; [1],0%
same,%Inh,CDK11,0%
same,%Inh,CDK2,8%
same,%Inh,CDK3,20%
same,%Inh,CDK4-cyclinD1; [1],0%
same,%Inh,CDK4-cyclinD3; [1],0%
same,%Inh,CDK4; [1],6%
same,%Inh,CDK5,0%
same,%Inh,CDK7,0%
same,%Inh,CDK8,31%
same,%Inh,CDK9,0%
same,%Inh,CDKL1,20%
same,%Inh,CDKL2,29%
same,%Inh,CDKL3,0%
same,%Inh,CDKL5,0%
COC(=O)Nc1nc2cc(Oc3ccc(NC(=O)Nc4cc(F)ccc4F)cc3)ccc2[nH]1.Cl [GW701424],%Inh,CAMKK1,0%
same,%Inh,CAMKK2,4%
same,%Inh,CASK,0%
same,%Inh,CDC2L1,0%
same,%Inh,CDC2L2,6%
same,%Inh,CDC2L5; [1],0%
same,%Inh,CDK11,0%
same,%Inh,CDK2,0%
same,%Inh,CDK3,0%
same,%Inh,CDK4-cyclinD1; [1],20%
same,%Inh,CDK4-cyclinD3; [1],5%
same,%Inh,CDK4; [1],0%
same,%Inh,CDK5,0%
same,%Inh,CDK7,37%
same,%Inh,CDK8,42%
same,%Inh,CDK9,0%
same,%Inh,CDKL1,0%
same,%Inh,CDKL2,36%
same,%Inh,CDKL3,0%
same,%Inh,CDKL5,0%
O=c1cc(N2CCOCC2)nc2n(Cc3cccc(Cl)c3Cl)c(C3CC3)nn12 [GSK2358994],%Inh,CAMKK1,3%
same,%Inh,CAMKK2,8%
same,%Inh,CASK,26%
same,%Inh,CDC2L1,0%
same,%Inh,CDC2L2,0%
same,%Inh,CDC2L5; 1 µM,0%
same,%Inh,CDK11,0%
same,%Inh,CDK2,0%
same,%Inh,CDK3,5%
same,%Inh,CDK4-cyclinD1; 1 µM,0%
same,%Inh,CDK4-cyclinD3; 1 µM,0%
same,%Inh,CDK4; 1 µM,0%
same,%Inh,CDK5,7%
same,%Inh,CDK7,5%
same,%Inh,CDK8,0%
same,%Inh,CDK9,0%
same,%Inh,CDKL1,20%
same,%Inh,CDKL2,0%
same,%Inh,CDKL3,0%
same,%Inh,CDKL5,0%
CN(C(=O)c1ccc(-c2cc(-c3c[nH]nc3-c3ccccn3)ccn2)cc1)C1CCOCC1 [GW810083],%Inh,CAMKK1,12%
same,%Inh,CAMKK2,25%
same,%Inh,CASK,0%
same,%Inh,CDC2L1,0%
same,%Inh,CDC2L2,0%
same,%Inh,CDC2L5; [1],11%
same,%Inh,CDK11,52%
same,%Inh,CDK2,0%
same,%Inh,CDK3,0%
same,%Inh,CDK4-cyclinD1; [1],31%
same,%Inh,CDK4-cyclinD3; [1],0%
same,%Inh,CDK4; [1],15%
same,%Inh,CDK5,0%
same,%Inh,CDK7,9%
same,%Inh,CDK8,45%
same,%Inh,CDK9,0%
same,%Inh,CDKL1,21%
same,%Inh,CDKL2,0%
same,%Inh,CDKL3,47%
same,%Inh,CDKL5,0%
